JMJD2A Tudor inh: JMJD2A Tudor domain (human) inhibition; Potency, µM (doses to about 114 µM), inactives show top-dose activity change, negative = inhibition, usual class: inhibitors; AlphaScreen JMJD2A-Tudor / H3K4me3 peptide binding; actives 4.4% (n = 390,000); O75164; further: on the % scale 0 is the no-effect control and ±100 the full control effect; nearly all actives have a fitted effect of over 50% in size
Sfp inh: Sfp phosphopantetheinyl transferase inhibition; Potency, µM, for inactives: largest response in the series, negative = inhibition, actives largely listed as inhibitors; actives 3.5% (n = 310,000); Biochemical Sfp PPTase activity, qHTS; Q9F4F7;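 further: the enzyme is Sfp with the accession as filed and its product quenches rhodamine fluorescence; 0% = enzyme reaction without inhibitor and -100% = no enzyme wells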
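Fluorescence-quenching assay with 15 nM Sfp, 5 uM rhodamine-CoA and 12.5 uM BHQ-2-labelled ybbR peptide in pH 7.6 Hepes/MgCl2 buffer. Enzyme was pre-incubated with compound for 15 min at room temperature. Rate was taken from the 30-min fluorescence change (525/598 nm).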
L3MBTL1 inh: blocks human L3MBTL1. Q9Y468. AlphaScreen L3MBTL1–H3K9me1 peptide binding. Potency, µM (titrated, usually from 57.1 µM), without a hit: at the top dose activity, negative = inhibition, usual class: inhibitors. actives 0.66% (n = 230,000). AID 485360; further: on the % scale 0 is the no-effect control and ±100 the full control effect; nearly all actives have a fitted effect of over 60% in size
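L3MBTL1 (50 nM) pre-complexed 30 min with biotinylated H3(1-15)K9me1 peptide (75 nM), then compounds added for 30 min at room temperature; AlphaScreen streptavidin donor/nickel chelate acceptor beads (10 ug/mL final) read after 30 min dark incubation.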
HP1b binding inh: inhibitors of HP1-beta chromodomain binding to methylated histone tails | AlphaScreen HP1-beta / biotin-H3K9me3 peptide binding | Potency, µM (highest dose often 114 µM), without a hit: at the highest dose activity change, negative = inhibition, most hits filed as inhibitors | actives 0.56% (n = 390,000) | AID 540317; further: nearly all actives have a fitted effect of over 70% in size
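Compound inhibition of the preformed complex between 50 nM HP1-beta and 50 nM biotinylated H3K9me3 peptide was read by AlphaScreen. Buffer was PBS pH 7.4 with 0.01% Tween-20. Incubations ran 30 min at room temperature, with 10 ug/mL donor/acceptor beads.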
BAZ2B inh: BAZ2B (human) inhibition; AlphaScreen BAZ2B-H3K14Ac peptide displacement; Potency, µM (top dose mostly 114 µM), inactives show top-dose activity change, negative = inhibition, actives largely listed as inhibitors; actives 4.4% (n = 360,000); further: on the % scale 0 is the no-effect control and ±100 the full control effect; nearly all actives have a fitted effect of over 60% in size
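BAZ2B (50 nM) with biotin-H3(5-23)K14Ac peptide (50 nM) in PBS pH 7.4, 0.01% Tween-20, preformed 30 min, then compound 30 min at room temperature; top concentration 110uM. AlphaScreen streptavidin donor/nickel chelate acceptor beads (10 ug/mL final), 20 min dark, signal read.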
G9a block: blocks human histone lysine methyltransferase G9a; G9a H3K9 monomethylation, AlphaScreen, 2 h; Potency, µM (highest dose often 102 µM), for the others: top-dose activity, negative = inhibition, actives largely listed as inhibitors; Q96KQ7; AID 504332; actives 8.8% (n = 350,000); further: on the % scale 0 is the no-effect control and ±100 the full control effect; nearly all actives have a fitted effect of over 75% in size
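Methyltransferase reactions run at room temperature for 2 h (20 nM enzyme, 500 nM biotin-H3K9 peptide, 20 uM SAM) after a 15 min compound preincubation; product detected by AlphaScreen beads and anti-H3K9me1 antibody.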
Active calls of the source: *; ? = inconclusive; / = no result given; ! = a repeat was not active; [ ] = another dose, or the depositor's remark. This is a sample that favours compounds with a hit; in the whole collection about 12% have one here. The call rests on the fitted dose curve; in most records, active means well fitted curve in the direction sought with a large enough effect; inconclusive means small, poorly fitted or top-dose-only effect, or another doubt; inactive means no such curve, though single readings can be large; an effect the other way counts as inactive or inconclusive. Potency means the concentration at half of the fitted maximal effect.

SMILES	JMJD2A Tudor inh	Sfp inh	L3MBTL1 inh	HP1b binding inh	BAZ2B inh	G9a block
CN1/C(=C\C=C2C(=O)NC(=S)NC2=O)C(C)(C)c2ccccc21	-26%	-11%	4%	-7%	?	?
CC(C)[C@]1(NC(=O)[C@@H]2C=C3c4cccc5[nH]cc(c45)C[C@H]3N(C)C2)O[C@@]2(O)C3CCCN3C(=O)[C@H](Cc3ccccc3)N2C1=O (stereo partly specified)	/	-13%	/	/	/	/
COCC(=O)N1CCC2(CCCN(Cc3ccncc3)C2)CC1	/	-4%	/	/	/	-4%[12.7 µM]
O=c1oc(Cl)c(Cl)c2ccccc12	?	35µM*	5%	-11%	?	6.7µM*
COP(N)(=O)SC (stereo unspecified)	/	-8%	/	/	/	/
Clc1ccc([C@@H](OCCN2CCCCC2)c2ccccc2)cc1	/	21%	/	/	/	5%[21.5 µM]
CCCC(C)C1(CC)C(=O)NC(=S)NC1=O (stereo unspecified)	/	1%	/	/	/	26%[59 µM]
CNC(C)Cc1ccccc1OC (stereo unspecified)	/	4%	/	/	/	6%[59 µM]
Oc1ccc(Cl)cc1Sc1cc(Cl)ccc1O	?	19%	/	0%[57 µM]	/	/
COC(=O)[C@]1(C)N[C@H](CN(C)S(=O)(=O)c2ccc(-c3ccccc3)cc2)[C@@H]2C(=O)N(Cc3ccccc3)C(=O)[C@@H]21	-18%	/	-10%	50%	/	/
O=C1CCCCC1	-7%	/	3%	50%	10%	15%[0.501 µM]
C[C@]12CC[C@H]3[C@@H](CCC4C[C@H](O)CC[C@@]43C)[C@@H]1CC[C@@H]2O (stereo partly specified)	/	/	/	/	/	10%[12.7 µM]
CCCCC/C=C\C/C=C\C/C=C\CCCCC(=O)NCCc1ccc(O)c(O)c1	/	11%	/	/	/	/
Cc1ccc2c(c1)C(=O)CC1(CCC(C(C)(C)C)CC1)O2 (stereo unspecified)	14%	-4%	/	69%	42%	89%[59 µM]
Fc1ccccc1-c1n[nH]c(=S)n1Cc1ccccc1	22µM*	8%	/	2%	-3%	3.5µM*
CN1CCN2c3ccc(N)cc3CC3(C(=O)NC(=O)NC3=O)C2C1 (stereo unspecified)	89µM*	22µM*	/	-12%	7.9µM*	18µM*
CCN1C(=O)C(=Cc2ccc(N3CCOCC3)o2)C(=O)N(CC)C1=S	-34%	-23%	-6%	-8%	40µM*	/
O=C(N/N=C/c1c(O)n(-c2ccccc2)c(=O)[nH]c1=O)c1ccncc1	?	-11%	-7%	46%	?	-2%[59 µM]
NC(=NCCCC(N)C(=O)O)N[N+](=O)[O-] (stereo unspecified)	/	-9%	/	/	/	/
Cn1c(O)c(C2=NNC(c3ccc(Cl)cc3)C2)c(=O)n(C)c1=O (stereo unspecified)	-3%	1%	-16%	30%	45µM*	/
COc1ccc(NC(=O)CCCn2c(=O)oc3ccccc32)cc1Cl	-5%	12%	7%	47%	-21%	-9%[59 µM]
CC(CNC(=O)c1cccnc1)NC(=O)c1cccnc1 (stereo unspecified)	/	2%	/	/	/	?
Cc1ccc(C2C(S(C)(=O)=O)=C(O)C(=O)N2c2ccccc2)cc1 (stereo not drawn) (tested in a mixture with another compound)	?	7%	5%	4%	?	71µM*
Fc1ccccc1CNC1CN2CCC1CC2 (stereo unspecified)	40µM*	10%	6%	-3%	-14%	?
C[N+]1=Cc2cc3c(cc2CC1)OCO3	/	-6%	/	/	/	/
SMILES	JMJD2A Tudor inh	Sfp inh	L3MBTL1 inh	HP1b binding inh	BAZ2B inh	G9a block
CCN1CCN(Cc2ccc(C)cc2)CC1	1%	13%	3%	36%	-4%	?
COc1ccccc1CNC(=O)C(NS(=O)(=O)c1ccc2c(c1)oc(=O)n2C)C(C)C (stereo unspecified)	-6%	12%	/	46%	-2%	-3%
Cc1cscn1	-9%	/	1%	69%	8%	10%[0.501 µM]
O=C(CS(=O)C(c1ccccc1)c1ccccc1)NO (stereo unspecified)	/	-12%	/	/	/	3%[12.7 µM]
CCOC(=O)C(=O)NC1CCSC1=O (stereo unspecified)	-5%	23%	/	3%	11%	50µM*
COc1ccc(-c2cc(-c3ccccc3)[n+](C)c(-c3ccccc3)c2)cc1	-13%	24%	7%	-16%	0%	8%
c1ccc(CN2CCc3nc4ccccc4cc3C2)cc1	-17%	8%	/	21%	-17%	10%
C=CCn1c(O)c(C(C)=NCCN2CCCCC2)c(=O)[nH]c1=O	-19%	-13%	/	26%	13%	?
Nc1c(C(=O)Nc2ccc(F)c(Cl)c2)sc2nc3c(cc12)N1CCC3CC1	?	/	/	63%	-17%	8.9µM*
O=C1NC(=O)N(c2ccc(F)cc2)C(=O)/C1=C/c1ccsc1	-11%	?	3%	54%	-13%	14µM*
CCOP(=O)(OCC)/C(=N/OC(=O)c1ccc(Cl)cc1Cl)C(N)=O	-3%	2%	7%	76%	-2%	50µM*
Cc1ccc(N2C(=O)NC(=O)/C(=C\C=C\c3ccco3)C2=O)cc1	-24%	?	/	14%	-33%	35µM*
Cc1cc2c(cc(C(=O)N3CCC(C(=O)NC4CCCC4)CC3)n2Cc2c(F)cccc2Cl)o1	?	50µM*	/	1%	?	-137%[59 µM]
CC(C)OC(=O)Nc1cccc(Cl)c1	/	-4%	/	/	/	/
O=C1NC(=O)C2(CCCC2)C(=O)N1	-8%	/	/	-16%	/	/
C#CCOc1ccc(OC)cc1C(c1c(C)[nH][nH]c1=O)c1c(C)[nH][nH]c1=O	-14%	-3%	-1%	5%	-3%	?
O=C1NC(=O)N(Cc2ccccc2Cl)C(=O)/C1=C/c1cccs1	-14%	32µM*	/	35%	/	11µM*
CN1C(=O)N(C)C(=O)C2(Cc3cc(N)ccc3N3CCN(c4ccccc4F)CC32)C1=O (stereo unspecified)	/	9%	?	/	50µM*	28µM*
CC(C)c1ccc(N2C(=O)CC(=O)NC2=O)cc1	-16%	7%	/	23%	1%	-29%
CCC1(CC)C(=O)NC(=O)NC1=O	/	13%	/	/	/	30%[59 µM]
O=P(OCC(F)(F)C(F)F)(N1CCCCC1)N1CCCCC1	-3%	16%	2%	12%	-5%	45µM*
S=c1[nH]nc(-c2ccn[nH]2)n1-c1ccccc1Cl	20µM*	56µM*	-4%	?	50µM*	3.2µM*
CC(C)N1CC=C(c2c[nH]c3ccccc23)CC1	-7%	-1%	4%	33%	3%	?
CN1C(=O)/C(=C\c2ccc(Br)s2)C(=O)NC1=S	20µM*	40µM*	-5%	8%	?	7.1µM*

Assay outcomes deposited in PubChem by National Center for Advancing Translational Sciences (NCATS).
